Values joined by “and” are separate entries in the source; they are usually repeats but may differ in a detail not shown here. Equal values may be shown once. Results filed as inconclusive are left out. Where a structure was tested more than once in an assay, its records may differ in their call. Active and inactive are the calls of the source. Rule for the calls: active = hit-call score of the fitted dose curve at least 0.9, where 1 is the maximum; inconclusive = response in the unintended direction; inactive = score below 0.9.

Chain of Cellular tumor antigen p53 (Homo sapiens) (P04637 whole entry, looked up): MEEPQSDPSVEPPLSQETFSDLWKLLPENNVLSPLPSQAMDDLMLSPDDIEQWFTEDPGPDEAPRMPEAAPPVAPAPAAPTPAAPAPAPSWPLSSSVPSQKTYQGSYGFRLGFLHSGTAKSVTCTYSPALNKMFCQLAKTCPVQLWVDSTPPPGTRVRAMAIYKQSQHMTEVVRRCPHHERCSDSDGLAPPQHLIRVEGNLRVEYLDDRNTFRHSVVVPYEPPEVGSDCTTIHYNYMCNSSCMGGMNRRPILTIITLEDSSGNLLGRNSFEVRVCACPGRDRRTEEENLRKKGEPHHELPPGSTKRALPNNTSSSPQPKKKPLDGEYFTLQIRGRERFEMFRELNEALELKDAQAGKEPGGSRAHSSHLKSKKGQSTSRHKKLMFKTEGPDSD

Tested on in one assay: not listed separately
As to the kind of experiment: TOX21_p53_BLA_p2_viability: Viability Assessment in the Tox21 HCT-116 p53 Agonism Beta-lactamase Assay, Phase 2 (AID 2283591).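 Note: compound exposure lasted 16 h at 37 °C; actives lower the ATP signal meaning cytotoxicity.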 Put shortly: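 HCT116 p53-bla cells, 4000/well, dosed after 5 h plating (217-fold dilution of DMSO stocks) and incubated 16 h at 37C. Viability taken as cellular ATP by CellTiter-Glo luminescence after 30 min RT; signal loss marks cytotoxicity.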
As to `ClCCOCCCl`, the call was inactive.

In the case of `c1ccc(N=Nc2ccccc2)cc1`, the result was inactive. Broadly, the AC50 is the concentration giving half of the maximal activity seen. In the case of `Clc1ccc(C(c2ccc(Cl)cc2)C(Cl)(Cl)Cl)cc1`, the AC50 was 46.1 µM (active) and 46.4 µM (active) and 23 µM (active). Consider `[As]#[In]`, for which the call was inactive.

For the compound `O=Cc1ccco1`, the outcome was inactive. Take `Nc1cc(Cl)cc(C(=O)O)c1Cl`: the compound was classed as inactive.

For `Nc1ccc(Oc2ccc(N)cc2)cc1`, the compound was classed as inactive.

As for `COC(=O)c1ccccc1N`, the outcome was inactive. As to `Clc1ccc(C(c2ccc(Cl)cc2)C(Cl)Cl)cc1`, the AC50 is 59.6 µM (active) and 33.7 µM (active). On to `c1ccc2c(c1)-c1cccc3cccc-2c13`, for which the compound was called inactive. Regarding `C1=Cc2cccc3cccc1c23`, the outcome was inactive.

With `c1ccc2c(c1)oc1ccccc12`, the outcome was inactive. In the case of `CCC[CH2][Sn]([Cl])([CH2]CCC)[CH2]CCC`, the AC50 is 1.22 µM (active) and 1.04 µM (active). `CC(C)(O)c1cnn2c(-c3ccc(F)c(-c4c(F)cccc4C#N)c3)cnc2n1`: the compound was called inactive. Consider `c1ccc(NNc2ccccc2)cc1`, for which the result was inactive. The same measure, in the same setting: next, `CN(C)c1ccc(C(=O)c2ccc(N(C)C)cc2)cc1`: “inactive”. For `CN(C)C(=O)Nc1ccc(Cl)cc1`, the outcome was inactive.

On to `Nc1ccc([N+](=O)[O-])cc1`, for which the compound was called inactive. On to `CC(O)CCO` (stereo not given), for which the result was inactive. Consider `Oc1ccc2ccc3cccc4ccc1c2c34`, for which the compound was classed as inactive. Regarding `C[N+](C)(C)CC1CO1` (stereo not given), the compound was classed as inactive. `Cc1ccc([N+](=O)[O-])cc1`: the call was inactive.

The next assay has as its target Cellular tumor antigen p53 (Homo sapiens) (UniProt P04637). The assay is described as follows: TOX21_p53_BLA_p2_ratio: Tox21 HCT-116 p53 Agonism Beta-lactamase Assay, Ratio, Phase 2 (AID 2283592). An outline of the steps:
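Gain-of-signal p53 agonism was scored from the beta-lactamase FRET ratio (460/530 nm, 405 nm excitation) in HCT116 cells treated 16 h at 37C, 5% CO2, with DMSO serving as negative control and baseline.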
`ClCCOCCCl`: the result was inactive.

Take `c1ccc(N=Nc2ccccc2)cc1`: the result was inactive. For the compound `Clc1ccc(C(c2ccc(Cl)cc2)C(Cl)(Cl)Cl)cc1`, the AC50 is 60.7 µM (active) and 31.1 µM (active); the result was inactive. Take `[As]#[In]`: the outcome was inactive. Regarding `O=Cc1ccco1`, the outcome was inactive.

For the compound `Nc1cc(Cl)cc(C(=O)O)c1Cl`, the outcome was inactive. For the compound `Nc1ccc(Oc2ccc(N)cc2)cc1`, the result was inactive. In the case of `O=C1CCCO1`, the outcome was inactive. Same read-out and setting: next, `COC(=O)c1ccccc1N`: “inactive”. On to `Clc1ccc(C(c2ccc(Cl)cc2)C(Cl)Cl)cc1`, for which the AC50 is 68 µM (active) and the outcome was inactive. For `c1ccc2c(c1)-c1cccc3cccc-2c13`, the outcome was inactive. For `C1=Cc2cccc3cccc1c23`, the outcome was inactive. Take `c1ccc2c(c1)oc1ccccc12`: the outcome was inactive. On to `CCC[CH2][Sn]([Cl])([CH2]CCC)[CH2]CCC`, for which the AC50 is 31.8 µM (active) and 46 µM (active). Turning to `CC(C)(O)c1cnn2c(-c3ccc(F)c(-c4c(F)cccc4C#N)c3)cnc2n1`, the outcome was inactive. As to `c1ccc(NNc2ccccc2)cc1`, the result was inactive. For `CN(C)c1ccc(C(=O)c2ccc(N(C)C)cc2)cc1`, the concentration at half-maximal activity (AC50) was 748 nM (active) and 1.29 µM (active). For `CCCCC(CC)COC(=O)c1ccc(C(=O)OCC(CC)CCCC)c(C(=O)OCC(CC)CCCC)c1` (stereo not given), the result was inactive. Same read-out and setting: next, `CN(C)C(=O)Nc1ccc(Cl)cc1`: “inactive”; `Cc1ccc(N)cc1`: “inactive”; `Nc1ccc([N+](=O)[O-])cc1`: “inactive”. Turning to `CC(O)CCO` (stereo not given), the outcome was inactive.

Regarding `Oc1ccc2ccc3cccc4ccc1c2c34`, the result was inactive. The same measure, in the same setting: for `CCCCCCCCCCCCCN1CC(C)OC(C)C1` (stereo not given) the value was “inactive”. `C[N+](C)(C)CC1CO1` (stereo not given): the result was inactive. `Cc1ccc([N+](=O)[O-])cc1`: the outcome was inactive.

For the origin of these results see PubChem BioAssay (EPA / NIEHS).
